Measurements from PubChem BioAssay (Tox21).
Values joined by “and” are separate entries in the source; they are usually repeats but may differ in a detail not shown here. Equal entries are not always repeated. Records with an inconclusive call do not appear. A call without a number means that no potency is given here. Active and inactive are the calls of the source. The call rests on the fitted dose curve; in most records, active means well fitted curve in the direction sought with a large enough effect in the repeat runs; inconclusive means weak or mixed curves; inactive means no such curve, though single readings can be large; an effect the other way counts as inactive or inconclusive.

Test: qHTS RealTime-Glo MT Cell Viability Assay in HEK293 cells - 24 hour (AID 1224886); further: nearly all actives have a fitted effect of over 50% in size; further: potency means the concentration at half of the fitted maximal effect; on activity change, negative = cytotoxicity: top concentration of the series differs between compounds
Conditions: RealTime-Glo luminescence; series mostly up to 76.8 µM; activity change, negative = cytotoxicity: at the top concentration
Method in brief: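 Tox21 10K qHTS, HEK293, 600 cells/well, RealTime-Glo reagent co-dispensed with cells; 5 h preincubation, compound by pintool, 37 C, luminescence at 0–40 h.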

SMILES	Potency	activity change, negative = cytotoxicity
Cc1cc(CC(=O)O)n(C)c1C(=O)c1ccc(Cl)cc1	inactive	
Cc1ccccc1C=O	inactive	
C[n+]1ccn(CCO)c1	inactive	
CCCN(CCC)C(=O)SCC	inactive	
C1CCCNCC1	inactive	
NCCNCCNCCN	inactive	
COC(=O)/C=C\C(=O)OC	inactive	
C=CC(=O)NCOCCCC	inactive	
CS(=O)(=O)c1ccc(Cl)cc1	inactive	
OCC(O)CS (centres undefined)	inactive	
NC1CCCCC1N (centres undefined)	inactive	
CC(C)=CCC/C(C)=C/C=O	inactive	
O=C(NCC1CCCCN1)c1cc(OCC(F)(F)F)ccc1OCC(F)(F)F (centres undefined)		-12.9% [at 35.3 µM] (inactive)
CCCCCNCCCCC	inactive	
Cc1ccc(C)c(S(=O)(=O)O)c1	inactive	
C=C(CC(=O)O)C(=O)O	inactive	
CCn1cc(C(=O)O)c(=O)c2cc3c(cc21)OCO3	inactive	
C=C1C[C@]23C[C@@]1(O)CC[C@H]2[C@@]12C=C[C@H](O)[C@@](C)(C(=O)O1)[C@H]2[C@@H]3C(=O)O	inactive	
CC(=O)OCc1ccc2c(c1)OCO2	inactive	

SMILES	Potency	activity change, negative = cytotoxicity
CCCOC(=O)NCCCN(C)C	inactive	
CN1Cc2c(N)cccc2C(c2ccccc2)C1 (centres undefined)	inactive	
O=c1n(CCCN2CCN(c3cccc(Cl)c3)CC2)nc2ccccn12	13.8 µM (active) and 16.9 µM (active)	
Cc1ccccc1Cl	inactive	
NC(N)=S	inactive	
CC(C)(CO)CO	inactive	
COC(=O)OC	inactive	
CC1(C)C(=O)N(Cl)C(=O)N1Cl	inactive	
CC(C)(C)NC[C@H](O)COc1nsnc1N1CCOCC1	inactive	
Cc1cccc(C)c1[N+](=O)[O-]		0.195% (inactive)
CC(CN1c2ccccc2Sc2ccccc21)N(C)C (centres undefined)	39.3 µM (active) and 43.6 µM (active)	
O=C(c1ccccc1)c1ccc(O)c(O)c1O	inactive	
O=C1OC(=O)c2c(Cl)c(Cl)c(Cl)c(Cl)c21		2.13% (inactive)
OCc1ccc(Cl)cc1Cl	inactive	
O=C1O[C@H]([C@H](O)CO)C(O)=C1O	inactive	
OCCOCCOCCOCCOCCO	inactive	
CCN(CC)CCNC(=O)c1ccc(N)cc1	inactive	
COCN(COC)c1nc(N(COC)COC)nc(N(COC)COC)n1	inactive	
CC(=O)OCCC(C)C	inactive	

Test: qHTS RealTime-Glo MT Cell Viability Assay in HEK293 cells - 8 hour (AID 1224887); further: nearly all actives have a fitted effect of over 50% in size; further: potency means the concentration at half of the fitted maximal effect; on activity change, negative = cytotoxicity: top concentration of the series differs between compounds
Conditions: RealTime-Glo luminescence; series mostly up to 76.8 µM; activity change, negative = cytotoxicity: at the top concentration
Method in brief: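 Real-time viability in HEK293: signal arises when living cells convert a prosubstrate for NanoLuc in the medium, so luminescence tracks viable cell number. Compound (23 nL, DMSO) added 5 h post-seeding; kinetic reads at 0–40 h, 37 C.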

SMILES	Potency	activity change, negative = cytotoxicity
Cc1cc(CC(=O)O)n(C)c1C(=O)c1ccc(Cl)cc1	inactive	
Cc1ccccc1C=O	inactive	
C[n+]1ccn(CCO)c1	inactive	
CCCN(CCC)C(=O)SCC	inactive	
C1CCCNCC1	inactive	
NCCNCCNCCN	inactive	
COC(=O)/C=C\C(=O)OC	inactive	
C=CC(=O)NCOCCCC	inactive	
CS(=O)(=O)c1ccc(Cl)cc1	inactive	
OCC(O)CS (centres undefined)	inactive	
NC1CCCCC1N (centres undefined)	inactive	
CC(C)=CCC/C(C)=C/C=O	inactive	
O=C(NCC1CCCCN1)c1cc(OCC(F)(F)F)ccc1OCC(F)(F)F (centres undefined)		-20.9% [at 35.3 µM] (inactive)
CCCCCNCCCCC	inactive	
Cc1ccc(C)c(S(=O)(=O)O)c1	inactive	
C=C(CC(=O)O)C(=O)O	inactive	
CCn1cc(C(=O)O)c(=O)c2cc3c(cc21)OCO3	inactive	
C=C1C[C@]23C[C@@]1(O)CC[C@H]2[C@@]12C=C[C@H](O)[C@@](C)(C(=O)O1)[C@H]2[C@@H]3C(=O)O	inactive	
CC(=O)OCc1ccc2c(c1)OCO2	inactive	

SMILES	Potency	activity change, negative = cytotoxicity
CCCOC(=O)NCCCN(C)C	inactive	
CN1Cc2c(N)cccc2C(c2ccccc2)C1 (centres undefined)	inactive	
O=c1n(CCCN2CCN(c3cccc(Cl)c3)CC2)nc2ccccn12	11 µM (active) and 10.7 µM (active)	
Cc1ccccc1Cl	inactive	
NC(N)=S	inactive	
CC(C)(CO)CO	inactive	
COC(=O)OC	inactive	
CC1(C)C(=O)N(Cl)C(=O)N1Cl	inactive	
CC(C)(C)NC[C@H](O)COc1nsnc1N1CCOCC1	inactive	
Cc1cccc(C)c1[N+](=O)[O-]	inactive	
CC(CN1c2ccccc2Sc2ccccc21)N(C)C (centres undefined)	24.8 µM (active)	
O=C(c1ccccc1)c1ccc(O)c(O)c1O	inactive	
O=C1OC(=O)c2c(Cl)c(Cl)c(Cl)c(Cl)c21	inactive	
OCc1ccc(Cl)cc1Cl	inactive	
O=C1O[C@H]([C@H](O)CO)C(O)=C1O	inactive	
OCCOCCOCCOCCOCCO	inactive	
CCN(CC)CCNC(=O)c1ccc(N)cc1	inactive	
COCN(COC)c1nc(N(COC)COC)nc(N(COC)COC)n1	inactive	
CC(=O)OCCC(C)C	inactive	

Test: A CellTox Green Cytotoxicity Assay to monitor cytotoxicity in HEK293 cells - 16 hour (AID 1224888); further: nearly all actives have a fitted effect of over 35% in size
Conditions: CellTox Green fluorescence; series mostly up to 76.8 µM; activity change: at the top concentration
Method in brief: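 Cells (HEK293, 600/well) and dye reagent are dispensed together. After 5 h at 37 C, 23 nL compound is pinned in. Plates stay at 37 C for 40 h with fluorescence read at 0h, 8h, 16h, 24h, 32h and 40h.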

SMILES	Potency	activity change
Cc1cc(CC(=O)O)n(C)c1C(=O)c1ccc(Cl)cc1	inactive	
Cc1ccccc1C=O	inactive	
C[n+]1ccn(CCO)c1	inactive	
CCCN(CCC)C(=O)SCC	inactive	
C1CCCNCC1	inactive	
NCCNCCNCCN		-2.98% [at 35.3 µM, active compounds read high] (inactive)
COC(=O)/C=C\C(=O)OC	inactive	
C=CC(=O)NCOCCCC	inactive	
CS(=O)(=O)c1ccc(Cl)cc1	inactive	
OCC(O)CS (centres undefined)	inactive	
NC1CCCCC1N (centres undefined)	inactive	
CC(C)=CCC/C(C)=C/C=O	inactive	
O=C(NCC1CCCCN1)c1cc(OCC(F)(F)F)ccc1OCC(F)(F)F (centres undefined)	inactive	
CCCCCNCCCCC	inactive	
Cc1ccc(C)c(S(=O)(=O)O)c1	inactive	
C=C(CC(=O)O)C(=O)O	inactive	
CCn1cc(C(=O)O)c(=O)c2cc3c(cc21)OCO3		-7.43% (inactive)
C=C1C[C@]23C[C@@]1(O)CC[C@H]2[C@@]12C=C[C@H](O)[C@@](C)(C(=O)O1)[C@H]2[C@@H]3C(=O)O	inactive	
CC(=O)OCc1ccc2c(c1)OCO2	inactive	

SMILES	Potency	activity change
CCCOC(=O)NCCCN(C)C	inactive	
CN1Cc2c(N)cccc2C(c2ccccc2)C1 (centres undefined)	inactive	
O=c1n(CCCN2CCN(c3cccc(Cl)c3)CC2)nc2ccccn12	inactive	
Cc1ccccc1Cl	inactive	
NC(N)=S	inactive	
CC(C)(CO)CO	inactive	
COC(=O)OC	inactive	
CC1(C)C(=O)N(Cl)C(=O)N1Cl	inactive	
CC(C)(C)NC[C@H](O)COc1nsnc1N1CCOCC1		-18.1% (inactive)
Cc1cccc(C)c1[N+](=O)[O-]	inactive	
CC(CN1c2ccccc2Sc2ccccc21)N(C)C (centres undefined)		17.2% [at 35.3 µM, active compounds read high] (inactive)
O=C(c1ccccc1)c1ccc(O)c(O)c1O	inactive	
O=C1OC(=O)c2c(Cl)c(Cl)c(Cl)c(Cl)c21	inactive	
OCc1ccc(Cl)cc1Cl	inactive	
O=C1O[C@H]([C@H](O)CO)C(O)=C1O	inactive	
OCCOCCOCCOCCOCCO	inactive	
CCN(CC)CCNC(=O)c1ccc(N)cc1	inactive	
COCN(COC)c1nc(N(COC)COC)nc(N(COC)COC)n1	inactive	
CC(=O)OCCC(C)C	inactive	
